The target in experiment [1] is Tyrosine-protein kinase SYK (Homo sapiens) (UniProt P43405). As to conditions: at 10 µM.
Experiment [2] has as its target T1, Mitogen-activated protein kinase kinase kinase 7 (Homo sapiens) (UniProt O43318).
T1 sequence (whole entry): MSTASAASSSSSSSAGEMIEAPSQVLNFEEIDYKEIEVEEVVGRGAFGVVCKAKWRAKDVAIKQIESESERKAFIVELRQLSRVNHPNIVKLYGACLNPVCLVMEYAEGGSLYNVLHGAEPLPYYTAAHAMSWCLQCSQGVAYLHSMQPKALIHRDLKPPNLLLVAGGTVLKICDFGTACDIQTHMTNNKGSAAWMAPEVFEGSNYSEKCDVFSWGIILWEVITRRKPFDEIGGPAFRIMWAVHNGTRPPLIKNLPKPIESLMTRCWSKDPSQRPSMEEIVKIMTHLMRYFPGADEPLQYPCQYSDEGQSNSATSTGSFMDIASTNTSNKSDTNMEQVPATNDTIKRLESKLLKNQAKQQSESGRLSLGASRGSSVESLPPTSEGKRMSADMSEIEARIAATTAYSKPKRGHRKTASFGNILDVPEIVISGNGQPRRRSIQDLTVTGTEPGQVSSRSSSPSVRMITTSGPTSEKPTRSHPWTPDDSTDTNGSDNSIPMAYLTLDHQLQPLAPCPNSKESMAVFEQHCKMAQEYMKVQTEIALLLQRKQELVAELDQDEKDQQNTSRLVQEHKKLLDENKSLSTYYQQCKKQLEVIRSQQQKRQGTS
As to conditions: at 1 µM.

In experiment [3] the target is T1, Mitogen-activated protein kinase kinase kinase 7 (Homo sapiens). As to conditions: at 10 µM.
Experiment [4] addresses T2, Serine/threonine-protein kinase TAO1 (Homo sapiens) (UniProt Q7L7X3).
T2 sequence (whole entry): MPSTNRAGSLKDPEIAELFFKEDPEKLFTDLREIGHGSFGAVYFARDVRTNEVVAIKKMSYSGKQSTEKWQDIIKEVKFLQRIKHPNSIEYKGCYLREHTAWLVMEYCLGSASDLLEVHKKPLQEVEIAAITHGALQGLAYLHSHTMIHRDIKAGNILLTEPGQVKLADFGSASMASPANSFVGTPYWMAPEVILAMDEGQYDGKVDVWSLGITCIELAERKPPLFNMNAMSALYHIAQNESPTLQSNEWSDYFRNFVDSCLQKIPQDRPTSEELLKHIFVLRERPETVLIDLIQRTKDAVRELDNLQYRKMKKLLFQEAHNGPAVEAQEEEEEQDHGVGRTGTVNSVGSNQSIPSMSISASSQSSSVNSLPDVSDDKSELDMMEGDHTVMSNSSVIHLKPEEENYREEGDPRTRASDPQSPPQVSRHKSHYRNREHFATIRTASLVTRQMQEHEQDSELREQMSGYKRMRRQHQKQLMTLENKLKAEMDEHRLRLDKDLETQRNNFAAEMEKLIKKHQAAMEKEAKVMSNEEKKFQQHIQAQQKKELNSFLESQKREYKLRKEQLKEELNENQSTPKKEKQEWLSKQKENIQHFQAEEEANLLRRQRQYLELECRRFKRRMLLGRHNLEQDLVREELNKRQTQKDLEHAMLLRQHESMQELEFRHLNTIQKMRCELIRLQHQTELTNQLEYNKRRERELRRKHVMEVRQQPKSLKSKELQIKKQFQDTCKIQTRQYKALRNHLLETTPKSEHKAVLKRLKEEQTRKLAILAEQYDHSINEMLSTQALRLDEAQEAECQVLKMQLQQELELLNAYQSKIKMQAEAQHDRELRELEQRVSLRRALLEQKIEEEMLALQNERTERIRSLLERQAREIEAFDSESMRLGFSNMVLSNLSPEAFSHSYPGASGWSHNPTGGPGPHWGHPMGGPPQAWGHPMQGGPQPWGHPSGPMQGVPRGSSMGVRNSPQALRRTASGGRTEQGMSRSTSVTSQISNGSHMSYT
As to conditions: at 1 µM.

In experiment [5] the target is T2, Serine/threonine-protein kinase TAO1 (Homo sapiens). As to conditions: at 10 µM.
In experiment [6] the target is T3, Serine/threonine-protein kinase TAO2 (Homo sapiens) (UniProt Q9UL54).
T3 sequence (whole entry): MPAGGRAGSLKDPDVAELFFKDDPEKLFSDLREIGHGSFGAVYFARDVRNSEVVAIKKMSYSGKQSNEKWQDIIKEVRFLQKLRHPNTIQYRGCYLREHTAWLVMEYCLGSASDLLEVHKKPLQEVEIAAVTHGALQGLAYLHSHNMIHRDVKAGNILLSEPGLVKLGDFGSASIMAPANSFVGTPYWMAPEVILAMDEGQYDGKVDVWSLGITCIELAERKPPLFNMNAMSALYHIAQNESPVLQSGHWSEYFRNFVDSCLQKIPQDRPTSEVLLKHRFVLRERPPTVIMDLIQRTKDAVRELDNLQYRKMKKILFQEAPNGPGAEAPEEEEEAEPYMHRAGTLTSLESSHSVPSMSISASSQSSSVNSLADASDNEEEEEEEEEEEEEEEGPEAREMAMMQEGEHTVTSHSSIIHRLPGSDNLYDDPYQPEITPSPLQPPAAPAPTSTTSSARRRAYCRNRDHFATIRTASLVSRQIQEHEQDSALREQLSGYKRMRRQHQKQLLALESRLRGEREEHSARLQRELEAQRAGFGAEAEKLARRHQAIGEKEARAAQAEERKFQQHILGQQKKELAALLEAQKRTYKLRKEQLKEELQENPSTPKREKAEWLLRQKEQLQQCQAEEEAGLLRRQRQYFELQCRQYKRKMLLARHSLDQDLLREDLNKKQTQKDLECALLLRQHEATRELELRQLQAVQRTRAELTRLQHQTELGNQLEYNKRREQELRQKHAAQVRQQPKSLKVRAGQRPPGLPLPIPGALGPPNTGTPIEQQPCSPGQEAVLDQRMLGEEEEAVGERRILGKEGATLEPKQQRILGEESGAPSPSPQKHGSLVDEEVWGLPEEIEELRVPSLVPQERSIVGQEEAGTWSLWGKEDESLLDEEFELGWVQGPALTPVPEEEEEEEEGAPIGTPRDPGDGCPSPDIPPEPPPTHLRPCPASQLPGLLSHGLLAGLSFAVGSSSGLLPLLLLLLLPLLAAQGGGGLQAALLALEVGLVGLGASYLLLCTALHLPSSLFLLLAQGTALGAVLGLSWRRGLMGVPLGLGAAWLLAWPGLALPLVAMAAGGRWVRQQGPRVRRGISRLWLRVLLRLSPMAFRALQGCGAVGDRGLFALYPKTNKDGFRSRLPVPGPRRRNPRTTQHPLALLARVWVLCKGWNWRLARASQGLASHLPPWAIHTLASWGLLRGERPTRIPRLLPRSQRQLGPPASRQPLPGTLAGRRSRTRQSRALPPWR
As to conditions: at 1 µM.

The target in experiment [7] is T3, Serine/threonine-protein kinase TAO2 (Homo sapiens). The note with it: at 10 µM.
Experiment [8] has as its target T4, Serine/threonine-protein kinase TAO3 (Homo sapiens) (UniProt Q9H2K8).
T4 sequence (whole entry): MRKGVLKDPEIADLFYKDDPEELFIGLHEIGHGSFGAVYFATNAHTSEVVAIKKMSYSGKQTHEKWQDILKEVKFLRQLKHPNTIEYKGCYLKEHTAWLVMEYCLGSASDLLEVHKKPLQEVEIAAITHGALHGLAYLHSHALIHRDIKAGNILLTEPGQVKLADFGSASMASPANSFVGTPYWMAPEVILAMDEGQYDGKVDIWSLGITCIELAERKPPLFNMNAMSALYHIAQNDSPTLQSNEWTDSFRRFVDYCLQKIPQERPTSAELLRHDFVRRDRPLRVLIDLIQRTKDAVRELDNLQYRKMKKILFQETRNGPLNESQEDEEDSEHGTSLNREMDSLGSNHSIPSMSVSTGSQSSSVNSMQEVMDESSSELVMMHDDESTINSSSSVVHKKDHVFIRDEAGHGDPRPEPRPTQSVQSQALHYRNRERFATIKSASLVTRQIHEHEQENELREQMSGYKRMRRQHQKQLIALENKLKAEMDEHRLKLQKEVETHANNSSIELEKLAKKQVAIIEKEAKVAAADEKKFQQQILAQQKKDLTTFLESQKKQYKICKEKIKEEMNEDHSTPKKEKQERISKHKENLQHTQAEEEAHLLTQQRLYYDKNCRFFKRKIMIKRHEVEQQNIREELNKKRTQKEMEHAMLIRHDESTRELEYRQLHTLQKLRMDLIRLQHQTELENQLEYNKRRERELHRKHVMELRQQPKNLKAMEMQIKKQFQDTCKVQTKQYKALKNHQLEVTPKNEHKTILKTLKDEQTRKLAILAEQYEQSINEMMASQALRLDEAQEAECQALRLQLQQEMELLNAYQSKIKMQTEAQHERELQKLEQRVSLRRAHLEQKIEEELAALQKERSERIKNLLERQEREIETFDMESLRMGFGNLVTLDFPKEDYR
The note with it: at 1 µM.

The target in experiment [9] is T4, Serine/threonine-protein kinase TAO3 (Homo sapiens). The note with it: at 10 µM.
Experiment [10] deals with T5, Serine/threonine-protein kinase TBK1 (Homo sapiens) (UniProt Q9UHD2).
T5 sequence (whole entry): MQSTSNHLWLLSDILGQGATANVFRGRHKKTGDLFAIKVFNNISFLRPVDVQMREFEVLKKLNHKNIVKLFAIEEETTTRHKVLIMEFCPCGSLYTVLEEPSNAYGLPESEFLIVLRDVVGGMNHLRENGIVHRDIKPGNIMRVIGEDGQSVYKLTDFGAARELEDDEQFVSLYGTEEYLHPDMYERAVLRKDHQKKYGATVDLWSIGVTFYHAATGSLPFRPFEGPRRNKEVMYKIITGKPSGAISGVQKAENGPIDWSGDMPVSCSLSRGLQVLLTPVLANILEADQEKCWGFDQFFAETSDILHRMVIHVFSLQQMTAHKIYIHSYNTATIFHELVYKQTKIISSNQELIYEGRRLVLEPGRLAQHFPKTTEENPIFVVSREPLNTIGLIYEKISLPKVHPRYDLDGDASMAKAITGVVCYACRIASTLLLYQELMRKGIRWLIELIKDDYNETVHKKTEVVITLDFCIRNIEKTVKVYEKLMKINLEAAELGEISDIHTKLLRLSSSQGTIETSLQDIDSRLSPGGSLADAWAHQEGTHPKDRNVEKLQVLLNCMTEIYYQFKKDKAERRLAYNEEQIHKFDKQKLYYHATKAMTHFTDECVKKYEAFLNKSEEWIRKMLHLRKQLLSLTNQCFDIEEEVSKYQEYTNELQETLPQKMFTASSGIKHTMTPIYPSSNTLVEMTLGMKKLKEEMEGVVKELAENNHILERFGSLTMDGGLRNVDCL
The note with it: at 1 µM.

For the compound `Cn1cc(/C=C2\C(=O)Nc3ccc(S(N)(=O)=O)cc32)c2ccccc21`, the residual activity in experiment [1] was 28%; in [2], 92%; in [3], 77%; in experiment [4], 74%; in experiment [5], 37%; in experiment [6] it was 100%. The residual activity turned out to be 88% in [7], 74% in experiment [8], 66% in experiment [9] and 8% in experiment [10].

These data come from ChEMBL document CHEMBL2218924, “A broad activity screen in support of a chemogenomic map for kinase signalling research and drug discovery” (Biochem J, 2013).
